Compound activity from PubChem.
The list is not random: actives were taken first. Their share in the collection is about 14%.
Pf growth 96h = P. falciparum growth inhibition at 96 hours. Potency, µM (highest dose often 28.7 µM), for inactives: at the highest dose activity change, negative = inhibition, usual class: inhibitors. hit rate 6.9% among 320,000. AID 504834. P. falciparum luciferase reporter growth, 96 h; further: potency means the concentration at half of the fitted maximal effect
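96 h incubation, 37 C, 5% CO2, of luciferase-reporter P. falciparum-infected RBCs (2% hematocrit, 0.05% parasitemia final) with test compounds; endpoint luminescence.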
MARV entry inh = inhibitors of Marburg virus binding or cell entry. Potency, µM (series often up to 37.8 µM), without a hit: at the highest dose activity change, negative = inhibition, usual class: inhibitors. AID 540276. hit rate 1.8% among 300,000. Marburg virus pseudotyped entry inhibition, cell reporter; calls by dose curve; tested in HEK293 cells; further: potency means the concentration at half of the fitted maximal effect
Lassa entry inh = blocks Lassa virus binding to or entry into cells; AID 540256; hit rate 1.2% among 300,000; Potency, µM (doses to about 37.9 µM), inactives show at the highest dose activity change, negative = inhibition, most hits filed as inhibitors; Lassa virus pseudotype entry inhibition, cell reporter; calls by dose curve; tested in HEK293 cells; further: potency means the concentration at half of the fitted maximal effect; nearly all actives have a fitted effect of over 50% in size
HCMV inh = human cytomegalovirus inhibition; activity change, negative = inhibition, % at 57.5 µM; HFF cells, HCMV-luciferase reporter, 72 h; hits give low values; AID 1259415; hit rate 4.5% among 410,000; in the data active means activity change below about -60%; inconclusive means no clear call, values can overlap the other calls; inactive means above about -39%
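Human foreskin fibroblasts infected with luciferase-reporter HCMV at MOI 1 PFU/cell, compounds at two doses. Luciferase measured 72 h post infection; normalized to buffer-only basal and Salinomycin (10uM) controls.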
Pf growth 48h = inhibits P. falciparum growth in the first generation, 48 h; hit rate 5.9% among 310,000; P. falciparum luciferase growth in erythrocytes, 48 h; AID 504832; Potency, µM (series often up to 28.7 µM), without a hit: at the highest dose activity change, negative = inhibition, actives largely listed as inhibitors; further: potency means the concentration at half of the fitted maximal effect
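Here the parasites carry a stable luciferase gene and grow inside erythrocytes in Albumax-based RPMI medium with compound for one erythrocytic cycle. Activity is scored as loss of luminescent signal.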
HCV inh = inhibitors of hepatitis C virus infection; Huh7.5.1 HCVcc-Cre infection, luciferase reporter, 44 h; hit rate 3.4% among 340,000; Potency, µM (titrated, usually from 41.8 µM), for the others: at the top dose activity change, negative = inhibition, usual class: inhibitors; further: potency means the concentration at half of the fitted maximal effect
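Cells seeded at 1,000/well and cultured 4 h, then compounds added followed by HCVcc-Cre virus (~0.5 moi). After 44 h further culture, luciferase substrate was added, plates held 15 min at room temperature, and luminescence read for 15 sec.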
Starred values were filed as active, the others as inactive; u = inconclusive; x = no result given; [ ] = dose if it differs, or a comment. Unless noted, the call rests on the fitted dose curve; in most records, active means well fitted inhibition curve with a large enough effect; inconclusive means small, poorly fitted or top-dose-only effect, or another doubt; inactive means no such curve, though single readings can be large or run the other way. On the % scale 0 is the no-effect control and ±100 the full control effect.

SMILES	Pf growth 96h	MARV entry inh	Lassa entry inh	HCMV inh	Pf growth 48h	HCV inh
COc1ccc(C(=O)NCC(c2ccc(N(C)C)cc2)N2CCCC2)cc1 (centres undefined)	x	x	-4%[46.1 µM]	-26	x	x
CS(=O)(=O)N(CC(=O)N1CCN(c2ccccc2F)CC1)c1cc(C(F)(F)F)ccc1Cl	10µM*	-19%	u	x	x	u
C=C1C(=O)O[C@H]2C[C@H]1[C@@H](OC(C)=O)C/C(C)=C/CC/C(C)=C\CC[C@]2(C)O	x	x	x	-103*	x	10µM*
Cc1cc(C)c(C#N)c(SCc2cn3c(C)cccc3n2)n1	u	7%	0%	-63*	0%	u
CCOC(=O)C1=CCN(S(=O)(=O)c2ccccc2Br)C1c1ccc(Cl)cc1 (centres undefined)	x	x	x	-15	x	x
O=S1(=O)C[C@H](N2CCC(Cc3ccccc3)CC2)[C@@H](COCc2ccccc2)N1	x	x	u	-10	x	x
CS(=O)(=O)c1ccc([C@H](O)[C@H](CF)NC(=O)C(Cl)Cl)cc1	2µM*	x	x	x	u	x
C=C[C@@H]1c2c(F)cccc2N(S(=O)(=O)c2ccc(C)cc2)[C@H](c2ccc(OC(C)=O)cc2)C1(C#N)C#N	2.6µM*	x	x	-32	1.7µM*	22µM*
COc1ccc(-c2[nH]c(-c3ccccc3)nc2SCC(=O)NC2CCCC2)cc1	12µM*	-13%[46.1 µM]	u	-22	-29%	-17%
CC(CNC(=O)CN1C(=O)NC2(CCOc3ccccc32)C1=O)c1ccccc1 (centres undefined)	u	x	x	0	u	-14%
Cc1cc(C(F)(F)F)nc(SCC(=O)NC2CC3CCC2C3)n1 (centres undefined)	x	2%	19%	-68*	-19%	0%
COc1cccc(NC(=O)Cn2nnc(C(=O)NCCc3ccccc3)c2N)c1	u	x	7%[46.1 µM]	-18	u	-1%
CN1CCN(C(=S)c2ccc(Cl)cc2)CC1	x	0%[46.1 µM]	u	-31	0%	3%
O=C(c1ccc(Cl)cc1)C1CCCN(Cc2ccc3ncccc3c2)C1 (centres undefined)	4%	u	x	-75*	u	u
Cc1cc(C)cc(-c2nnc(SCC(=O)Nc3cc(C)on3)o2)c1	u	0%[46.1 µM]	27%	-10	4%	1%
C=CCn1c(O)c(C(CC)=Nc2ccc3c(c2)CCC3)c(=O)[nH]c1=O	21%	9%	0.89µM*	50	-13%	19%
CCOC(=O)c1cc(CC)sc1NC(=O)CCC(=O)O	x	-17%	6%	18	-4%	9%
O=S(=O)(NCC(c1ccco1)N1CCOCC1)c1ccc(F)cc1 (centres undefined)	x	x	-11%[46.1 µM]	7	x	x
CC1(C(=O)NS(=O)(=O)c2ccc(Cl)cc2)CCN1C(=O)CC1CC1 (centres undefined)	x	x	x	-1	x	x
COc1ccc(-c2nc(SCC(=O)NCc3ccco3)c(-c3ccccc3)[nH]2)cc1OC	u	-25%	-34%	46	x	u
Cc1ccc(N/C(CSC(N)=O)=N/S(=O)(=O)c2ccccc2)cc1	3.3µM*	-4%	20%	-5	26%	0%
COc1cccc(N2CCN(CC(=O)c3c[nH]c4ccc(OC)cc34)CC2C)c1 (centres undefined)	u	-14%	-6%	36	12µM*	7%
COc1ccc(NC(=O)c2ccc3c(c2)N(Cc2cccc(Cl)c2)C(=O)c2ccccc2S3(=O)=O)cc1Cl	x	-16%[46.1 µM]	-5%[46.1 µM]	8	x	x
NS(=O)(=O)c1ccc(CCNC(=O)C2COc3ccccc3C2)cc1 (centres undefined)	x	x	-3%[46.1 µM]	24	x	x
COc1cccc(NC(=O)C2CCN(S(C)(=O)=O)CC2)c1	x	3%	0%	40	-22%	-2%
SMILES	Pf growth 96h	MARV entry inh	Lassa entry inh	HCMV inh	Pf growth 48h	HCV inh
CCOC(=O)c1cc2c(nc1NC(=S)Nc1ccccc1)CC(C)(C)OC2	10µM*	-3%	1%	34	-13%	-12%
O=C1C[C@H](c2ccccc2)[C@@H](c2ccc(Br)cc2)O1	x	-17%[14.2 µM]	x	x	x	x
CC(c1nccs1)N(C)c1nc2nonc2nc1NC1CC1 (centres undefined)	0%	x	x	-22	8%	2%
CC/C(=N\NC(=O)c1ccccc1O)c1c(O)n(C2CCCCC2)c(=O)[nH]c1=O	12µM*	x	x	-9	u	2%
Cc1ccc2nc(NCc3ccccc3)c3nncn3c2c1	x	-1%[46.1 µM]	x	-8	x	x
COc1ccc(CNCC(O)COc2cccc3c2OC(C)(C)C3)cc1 (centres undefined)	u	u	u	-64*	u	u
Cc1cc(Oc2ccccc2)nc(NCc2ccccc2)n1	0%	u	15%	-35	0%	u
CC12CCC3C(CCC4(O)CC(O)CCC34C=O)C1(O)CCC2C1=CC(=O)OC1 (centres undefined)	x	0.45µM*	0.71µM*	-100*	x	u
CN1C(=O)c2ccc(C(=O)Nc3ccccc3O)cc2C1=O	u	x	x	-2	5%	13%
O=C1CCCC2=C1C(c1cccs1)Nc1ccccc1N2 (centres undefined)	41%	u	15%	10	11%	22%
CC(C)(Oc1ccc(Cl)cc1)C(=O)OCC(=O)NCCc1ccccc1	27%	8%[46.1 µM]	-11%[46.1 µM]	4	6%	6%
CCC(C)(C)n1nnnc1C(c1cccs1)N1CCc2ccccc21 (centres undefined)	8%[5.75 µM]	u	-29%	u	9.3µM*	-15%
COc1cc(-c2noc(C)c2C(=O)NCCc2c[nH]c3ccccc23)cc(OC)c1OC	15µM*	x	x	97	u	u
CN1CCC[C@@H]1CCNC(=O)c1c(-c2ccc3c(c2)OCO3)noc1-c1ccsc1	x	x	x	-75*	x	1%
Cc1ccc(C)c(NC(=O)c2cc(-c3ccccc3)nn2-c2ccccc2)c1	u	11µM*	u	u	u	11µM*
CC(=O)c1cn(CC(=O)Nc2ccccc2F)c2ccccc12	252%	u	u	-12	-15%	11µM*
CN(C)c1cccc(C(=O)N[C@H]2CC[C@@]34CCCN3C(=O)CCC[C@H]4[C@H]2Cc2ccccc2)c1	x	x	x	-12	x	x
COc1ccc(S(=O)(=O)N2CCc3ccccc32)cc1C(=O)NC1(C)CCS(=O)(=O)C1 (centres undefined)	-21%	x	x	0	u	-16%
COc1ccc(-c2c(C#Cc3ccsc3)c3ccccc3n2C)cc1	3.3µM*	x	x	-21	u	u
OC(CN1CCCCC1)CN(c1ccccc1)c1ccccc1 (centres undefined)	9.3µM*	u	-2%	-32	x	-5%
COc1ccc(OC)c(-c2cc(C(=O)Nc3c(C)nn(Cc4ccc(Cl)cc4)c3C)no2)c1	-20%	u	u	-13	u	14µM*
O=C(N/N=C/c1sc(N2CCOCC2)nc1-c1ccccc1)c1cccc(S(=O)(=O)N2CCCC2)c1	u	u	u	-112*	u	3.5µM*
COc1ccc(CNC(=O)C2CCCN(c3nn4c(=O)cc(C)nc4s3)C2)cc1 (centres undefined)	9.3µM*	x	x	0	-14%	3%
